15 molecules from PubChem BioAssay (NCI) can be followed below.

This is part of a sample that, as a whole, favours compounds with a hit. Of some 83,000 tested, about 20% had one in any assay.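 Compound tested at a single concentration for 48 hours in 96-well plates; a percent growth value below 10 was scored as active.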 Values without a mark were called inactive. Active and inactive are the calls of the source.

Common to all, as to assay: NCI-60 one-dose screen, 48 h (100 = growth as untreated, 0 = no growth, -100 = all killed)
Common to all, as to conditions: 10 µM

The subject of assay [1] is RPMI-8226 leukemia.
Assay [2] deals with OVCAR-8 ovarian.
Assay [3] concerns OVCAR-5 ovarian.
For assay [4], the system named is OVCAR-4 ovarian.
In assay [5] the test system is SK-OV-3 ovarian.
Assay [6] has as its system IGROV1 ovarian.
In assay [7] the test system is HS 578T breast.
For assay [8], the system named is NCI/ADR-RES ovarian.
For assay [9], the system named is T-47D breast.
The subject of assay [10] is OVCAR-3 ovarian.

`CCCCCCCCN(CCCCCCCC)CCCCCCCCCN1CCCc2cc(OC)ccc21`: the growth in [1] is 65.9%; in assay [2], 101%; in assay [3] it was 90.9%; in assay [4] it was 78.2%; in [5], 93.6%; in assay [6] it was 101%. Further, the growth is 91.3% in assay [7], 88.5% in [8] and 74.3% in [9].

For the molecule `COc1ccc(/C(=C2/O[C@@H]([C@H]3COC(C)(C)O3)[C@H]3OC(C)(C)O[C@@H]23)c2cc(OC)c(OC)c(OC)c2)cc1O`, the growth in assay [1] is 36.4%; in [2], 96.1%; in assay [3], 92.9%; in assay [4] it was 106%; in [5], 90.1%; in [6], 92.6%. Further, the growth is 58.3% in assay [10], -10.5% (active) in assay [8] and 115% in assay [9].

Take `O=C(C[n+]1ccccc1)c1ccc2ccccc2c1`: the growth in assay [1] was 93.4%; in [2], 89%; in assay [3], 75.9%; in assay [4] it was 86.3%; in [5], 101%; in assay [6] it was 105%. The growth in [10] is 95%; in assay [8], 92%; in assay [9] it was 87.2%.

As to `c1ccc2c(-c3nc(N4CCOCC4)c4c5c(sc4n3)CCCCCC5)cccc2c1`, the growth in [1] is 112%; in assay [2], 101%; in assay [3], 103%; in assay [4], 106%; in assay [5], 111%; in assay [6], 112%. The growth is 104% in [7], 109% in [8] and 95% in assay [9].

On to `CCC1(C(C)C)NC(=O)NC1=O` (stereo not drawn), for which the growth in [1] is 91.8%; in assay [2] it was 104%; in assay [3], 89.3%; in assay [4], 103%; in assay [5], 107%; in [6] it was 112%. Also, the growth is 115% in assay [10], 99.5% in assay [8] and 97% in assay [9].

For `O=C1/C(=C\c2ccccc2)CN(C(=O)c2ccccc2F)C/C1=C\c1ccccc1`, the growth in [1] is -40.3% (active); in assay [2], 10.6%; in assay [3] it was 64.9%; in [4], 28.8%; in assay [5], 36.6%; in assay [6], -11.2% (active). Moreover, the growth in assay [10] is -20.1% (active); in assay [7], -10.1% (active); in [8], 23.8%; in [9], 42.7%.

Turning to `COC(=O)c1ccc(=O)oc1`, the growth in assay [1] was 93.7%; in assay [2] it was 104%; in assay [3] it was 89.1%; in assay [4], 102%; in assay [5], 107%; in assay [6], 112%. The growth in assay [10] is 116%; in assay [8] it was 97.1%; in assay [9], 96.3%.

On to `CC(C)N(CCNc1nc(C(Cl)(Cl)Cl)nc2cc(Cl)ccc12)C(C)C`, for which the growth in assay [1] was 3.61% (active); in assay [2], -73.9% (active); in [3], -11.1% (active); in assay [4], 7.56% (active); in assay [5] it was -27.6% (active); in [6], -38.4% (active). Besides, the growth in [10] was -37.5% (active); in [7], 12%; in [9] it was 5.12% (active).

For the molecule `COc1cc(C(=C2O[C@@H]([C@H]3COC(C)(C)O3)[C@H]3OC(C)(C)O[C@@H]23)c2cc(OC)c(OC)c(OC)c2)cc(OC)c1OC`, the growth is 88.1% in assay [1]; 108% in assay [2]; 90.8% in [3]; 108% in [4]; 116% in assay [5]; 137% in assay [6]. Besides, the growth in [10] is 112%; in [8], 91.7%; in [9], 95.7%.

Turning to `O=C(Cc1csc2nc(-c3ccc(Cl)cc3)cn12)N/N=C/c1ccccc1O`, the growth in assay [1] was 23.6%; in assay [2], 41.6%; in assay [3], 58.2%; in assay [4], 43.2%; in [5] it was 52.7%; in assay [6], 11.7%. In addition, the growth in assay [10] was 13.9%; in assay [8] it was 41.3%; in assay [9] it was 57.7%.

As for `O=C(CSSCC(=O)c1ccc(Cl)cc1)c1ccc(Cl)cc1`, the growth in assay [1] is 24.9%; in [2] it was 47.8%; in [3], 60.1%; in assay [4], 85.8%; in assay [5], 60%; in assay [6], 78.9%. In addition, the growth in [10] is 78.4%; in assay [8], -13% (active); in [9], 74.8%.

For the molecule `CCOC1(OCC)OC(c2ccccc2)=C(C#N)C(/C=C\c2ccccc2)C1(OCC)OCC` (stereo not drawn), the growth in assay [1] was 44.5%; in assay [2], 86.5%; in assay [3] it was 103%; in [4], 79.6%; in assay [5], 94.8%; in assay [6], 85.6%. Besides, the growth is 71.8% in [10], 95.1% in assay [7] and 67.5% in assay [9].

On to `COc1ccc(-c2nn(-c3cccc(NC(=O)Nc4ccc(Cl)c(C(F)(F)F)c4)c3)cc2-c2ccncc2)cc1Cl`, for which the growth is -19.2% (active) in assay [1]; 1.48% (active) in [2]; 39.8% in assay [3]; 21.7% in assay [4]; 16.7% in [5]; 15.7% in [6]. The growth in assay [10] was -2.03% (active); in assay [7], 33.8%; in assay [8], 9.26% (active); in assay [9], -6.17% (active).

For `CC(=O)N1C/C(=C/c2ccc(Cl)cc2)C(=O)/C(=C/c2ccc(Cl)cc2)C1`, the growth is -45.2% (active) in [1]; 4.95% (active) in assay [2]; 18.2% in [3]; 10.9% in assay [4]; -10.9% (active) in assay [5]; -55.7% (active) in assay [6]. Besides, the growth in [10] was -40.6% (active); in assay [7], 14.5%; in [8], 10.4%; in assay [9], 30.1%.

With `CCN(CCCCCCCCCCN1CC(=O)N(CCCCCCCCCCN(CC)Cc2ccccc2OC)CC1=O)Cc1ccccc1OC`, the growth in [1] was -70.2% (active); in [2], -77.1% (active); in assay [3] it was 8.29% (active); in [4] it was 10.2%; in assay [5], -38.5% (active); in [6], -66.3% (active). Further, the growth is -62.6% (active) in [10], -32.9% (active) in assay [8] and -66.5% (active) in assay [9].
